# Results filed as inconclusive are left out. Values without a mark were called inactive. Calls follow the shape of the dose curve; as a rule, active = well fitted cell-killing curve with a large enough effect in the repeat runs; inconclusive = weak or mixed curves, or effect the other way; inactive = no such curve, though single readings can be large or run the other way.
# Experiment: qHTS assay to identify small molecule agonists of the vitamin D receptor (VDR) signaling pathway - cell viability counter screen (AID 743224); also: nearly all actives have a fitted effect of over 50% in size
# Details: VDR-bla HEK293T viability, CellTiter-Glo luminescence, 16 h; series mostly up to 62.6 µM; activity change, negative = cytotoxicity: at the top concentration
# From the text: U.S. Tox21 Program National Center for Advancing Translational Sciences [NCATS] NIH Chemical Genomics Center [NCGC] U.S. Environmental Protection Agency [EPA] National Institutes of Environmental Health Sciences [NIEHS] National Toxicology Program [NTP] U.S. Food and Drug Administration [FDA] Tox21 Assay Overview: The vitamin D receptor (VDR), a member of nuclear hormone receptor superfamily, plays a critical role in calcium homeostasis and bone metabolism. It is also involved in cell differentiation and growth, and thrombogenicity. […] The cytotoxicity of the Tox21 compound library against the VDR-bla cell line was tested in parallel by measuring the cell viability using CellTiter-Glo assay (Promega, Madison, WI) in the same wells.
# Tox21 Assay Protocol Summary: VDR-bla cells were dispensed at 2,000 cells/6 uL/well into black wall/clear-bottom 1536-well plates using a Multidrop Combi (Thermo Fisher Scientific, Waltham, MA) dispenser. After the assay plates were incubated at a 37C and 5% CO2 for 4 h, 23 nL of compounds dissolved in DMSO, positive controls or DMSO only was transferred to the assay plate by a Pintool station (Kalypsys, San Diego, CA). The plates were incubated at 37C and 5% CO2 for 16 h. After 1 uL of LiveBLAzerTM B/G FRET substrate was added using a Bioraptr Flying Reagent Dispenser (FRD) workstation (Beckman Coulter, Indianapolis, IN, USA), the plates were incubated at room temperature for 2 h, and fluorescence intensity was measured by an Envision plate reader (PerkinElmer, Shelton, CT). For cell viability readout that measures cytotoxicity, 3 ul/well of CellTiter-Glo reagent was added into the assay plates using a FRD. After 30 min incubation at room temperature, the luminescence intensity in the plates was measured using a ViewLux (PerkinElmer) plate reader.
# % is scaled to controls: 0 for no effect and ±100 for the full control effect.
row,Structure (SMILES),"activity change, negative = cytotoxicity"
1,Nc1nnc(-c2cccc(Cl)c2Cl)c(N)n1,15.2%
2,N[C@@H](CCC(=O)Nc1ccc([N+](=O)[O-])cc1)C(=O)O,2.1%
3,CCCCCCCCCC(C)=O,5.52% [at 81.1 µM]
4,C=CCCCCCCCCCCCC,7.92%
5,Cc1ccccc1OCC(O)CO (stereo not given),-0.947%
6,CC(C)(C)c1n[nH]c(=S)n(N)c1=O,6.57%
7,C=C(C)C1CCC(C)(O)CC1 (stereo not given),-6.27%
8,O=C(NCCN1CCOCC1)c1ccc(Cl)cc1,-3.47%
9,CC1COc2ccccc2N1 (stereo not given),7.38%
10,CCN(C)C(=O)Oc1cccc([C@H](C)N(C)C)c1,11.8%
11,CCOc1cc(NC(C)=O)ccc1C(=O)OC,4.92%
12,CCOc1cc([N+](=O)[O-])c(OCC)cc1N1CCOCC1,17.3%
13,COc1nccnc1NS(=O)(=O)c1ccc(N)cc1,-0.808%
14,Oc1cn2c(n1)Nc1ccc(Cl)c(Cl)c1C2,-0.508% [at 29.1 µM]
15,C=Cc1ccccn1,10.1% [at 81.1 µM]
16,CCCCCCCCC(=O)Cl,6.98% [at 81.1 µM]
17,O=C(O)C(=O)Cc1ccccc1,9.12%
18,N[C@@H](COP(=O)(O)O)C(=O)O,17% [at 29.1 µM]
19,CCCCC(CC)COCCO (stereo not given),-16.4%
20,CC(=O)NCc1c(I)c(NC(C)=O)c(I)c(C(=O)O)c1I,7.71%

row,Structure (SMILES),"activity change, negative = cytotoxicity"
1,CC(=O)Nc1ccc(S(=O)(=O)Nc2ccc([N+](=O)[O-])cc2)cc1,-9.99%
2,CCc1ccc(C=O)cc1,21.2%
3,CCCOC(OCCC)OCCC,1.76%
4,N[C@@H](CCC(=O)N[C@@H](CS)C(=O)NCC(=O)O)C(=O)O,8.98% [at 29.1 µM]
5,COc1cc2c(cc1OC)[C@@H]1CC(=O)[C@@H](CC(C)C)CN1CC2,7.97%
6,Cc1cc(C(C)(C)C)c(O)c(C)c1CC1=NCCN1,-1.86%
7,Cc1ccc(S(=O)(=O)O)c(C)c1,8.08%
8,CN(C)c1ccc(C=O)cc1,-2.11%
9,Cc1[nH]cnc1-c1ccc(Cl)cc1,1.79%
10,N#Cc1ccc(C(=O)O)cc1,8.12%
11,Nc1ccc2cc(S(=O)(=O)O)cc(O)c2c1,14%
12,CCCCCCOC(=O)CC,-1.19%
13,CC(C)c1ccc2cc(C(C)C)ccc2c1,9.47%
14,Cc1ccccc1N=O,8.95% [at 81.1 µM]
15,C=CC(OCC)OCC,-8.96%
16,CC(C)(C)NC(N)=O,10.4%
17,Cc1cccc(OCC(O)CNC(C)(C)C)c1C (stereo not given),3.3%
18,CC(C)C(=O)OCCc1ccccc1,19.6%
19,CC(C(=O)O)c1ccc2c(c1)CC(=O)c1ccccc1S2 (stereo not given),1.31%
20,CC(C)(C)c1cc(CCC(=O)NN)cc(C(C)(C)C)c1O,-19%

# From PubChem BioAssay (Tox21)
